Source: PubChem BioAssay (NCATS)
Results filed as inconclusive are left out. Active and inactive are the calls of the source. The call rests on the fitted dose curve; in most records, active means well fitted curve in the direction sought with a large enough effect; inconclusive means small, poorly fitted or top-dose-only effect, or another doubt; inactive means no such curve, though single readings can be large; an effect the other way counts as inactive or inconclusive.

What was measured:
[1] = NS1 protein of Zika virus - qHTS assay to identify small molecule inhibitors in human HEK 293 cells (AID 1347053);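 further: series mostly up to about 46 µM; plate controls were infected untreated cells for no effect and uninfected cells for full effect; nearly all actives have a fitted effect of over 55% in size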
Summary of the method: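 In this cell-based screen, HEK 293 cultures received compound for one hour before Zika MR766 at MOI = 0.5. NS1 was quantified 24 hours later by TR-FRET, normalized to virus-free wells and infected wells.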

[2] = qHTS of pediatric cancer cell lines to identify multiple opportunities for drug repurposing: Primary screen for TC32 cells (AID 1347089); further: on the % scale 0 is the no-effect control and ±100 the full control effect; nearly all actives have a fitted effect of over 60% in size
Summary of the method: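 TC32 cells, 500-1,000/well in growth medium, compound-treated 48 h at 37 °C; viability from CellTiter-Glo luminescence. Primary screen: MIPE 11-point (0.78 nM–46 µM final), NPC 8-point (0.59 nM–46 µM final); confirmatory at 11-point dilutions.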

[3] = qHTS of pediatric cancer cell lines to identify multiple opportunities for drug repurposing: Primary screen for DAOY cells (AID 1347090);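 further: series mostly up to about 46 µM; plate controls were DMSO for no effect and bortezomib for full effect; nearly all actives have a fitted effect of over 55% in size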
Summary of the method: (§1)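 Viability measured as metabolically active cells via CellTiter-Glo luminescence following 48 hours of compound exposure, 11-point dilutions in confirmatory testing. 500-1,000 cells/well plated 5 hours before dosing; controls were DMSO and 2.3 µM bortezomib.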

[4] = qHTS of pediatric cancer cell lines to identify multiple opportunities for drug repurposing: Primary screen for SJ-GBM2 cells (AID 1347091);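 further: plate controls were DMSO neutral control for no effect and bortezomib for full effect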
Summary of the method: as §1

[5] = qHTS of pediatric cancer cell lines to identify multiple opportunities for drug repurposing: Primary screen for A673 cells (AID 1347092); further: on the % scale 0 is the no-effect control and ±100 the full control effect; nearly all actives have a fitted effect of over 45% in size
Summary of the method: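 A673 cells (500-1,000 cells/well) were treated 48 hours at 37 degrees C with compounds at 11-point (0.78 nM to 46 µM) or 8-point (0.59 nM to 46 µM) dilutions. Viability read by CellTiter-Glo luminescence; concentration-response curves fitted.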

[6] = qHTS of pediatric cancer cell lines to identify multiple opportunities for drug repurposing: Primary screen for SK-N-MC cells (AID 1347093);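 further: series mostly up to about 46 µM; plate controls were DMSO neutral control for no effect and bortezomib for full effect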
Summary of the method: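 Metabolically active cells were quantified by ATP-dependent luminescence (CellTiter-Glo, 15 min at room temperature) following 48 h treatment. Cells had been plated at 500-1,000 per well and settled for 5 h beforehand.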

[7] = qHTS of pediatric cancer cell lines to identify multiple opportunities for drug repurposing: Primary screen for BT-37 cells (AID 1347094);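 further: series mostly up to about 57 µM; plate controls were DMSO for no effect and bortezomib for full effect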
Summary of the method: (§2)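 Cells seeded at 500-1,000 cells/well in growth media, rested 5 hours at 37 degrees C, 5% CO2, then dosed; MIPE compounds at 11-point (from 0.78 nM) and NPC at 8-point (from 0.59 nM) final concentrations. Viability by CellTiter-Glo luminescence after 48 hours.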

[8] = qHTS of pediatric cancer cell lines to identify multiple opportunities for drug repurposing: Primary screen for U-2 OS cells (AID 1347096);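 further: plate controls were DMSO wells for no effect and bortezomib positive control wells for full effect; nearly all actives have a fitted effect of over 50% in size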
Summary of the method: (§3)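 Viability after 48 h compound treatment at 37C, 500-1,000 cells/well, read as ATP luminescence with CellTiter-Glo. Primary screens used 11-point (MIPE, 0.78 nM-46 µM) or 8-point (NPC, 0.59 nM-46 µM) final concentrations; follow-up screens used 11-point dilutions.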

[9] = qHTS of pediatric cancer cell lines to identify multiple opportunities for drug repurposing: Primary screen for Saos-2 cells (AID 1347097); further: on the % scale 0 is the no-effect control and ±100 the full control effect; nearly all actives have a fitted effect of over 40% in size
Summary of the method: as §2

[10] = qHTS of pediatric cancer cell lines to identify multiple opportunities for drug repurposing: Primary screen for SK-N-SH cells (AID 1347098);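 further: DMSO served as neutral control and bortezomib at 2.3 µM as positive control; on the % scale 0 is the no-effect control and ±100 the full control effect; nearly all actives have a fitted effect of over 65% in size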
Summary of the method: (§4)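 Cells (500-1,000/well) rested 5 h, then received compounds for 48 h; metabolically active cells were measured by CellTiter-Glo luminescence. Final concentrations spanned up to 46 µM (MIPE, 11-point) or 0.59 nM-46 µM (NPC, 8-point) in primary screens, 11-point in follow-ups.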

[11] = qHTS of pediatric cancer cell lines to identify multiple opportunities for drug repurposing: Primary screen for NB1643 cells (AID 1347099);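 further: plate controls were DMSO neutral control for no effect and bortezomib positive control for full effect; nearly all actives have a fitted effect of over 50% in size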
Summary of the method: as §2

[12] = qHTS of pediatric cancer cell lines to identify multiple opportunities for drug repurposing: Primary screen for LAN-5 cells (AID 1347100);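 further: plate controls were DMSO neutral control for no effect and bortezomib positive control for full effect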
Summary of the method: as §3

[13] = qHTS of pediatric cancer cell lines to identify multiple opportunities for drug repurposing: Primary screen for BT-12 cells (AID 1347101);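 further: plate controls were DMSO for no effect and bortezomib positive control for full effect; nearly all actives have a fitted effect of over 25% in size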
Summary of the method: as §4

[14] = qHTS of pediatric cancer cell lines to identify multiple opportunities for drug repurposing: Primary screen for Rh18 cells (AID 1347102); further: on the % scale 0 is the no-effect control and ±100 the full control effect; nearly all actives have a fitted effect of over 65% in size
Summary of the method: as §3

[15] = qHTS of pediatric cancer cell lines to identify multiple opportunities for drug repurposing: Primary screen for OHS-50 cells (AID 1347103);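 further: plate controls were DMSO neutral control for no effect and bortezomib positive control for full effect; nearly all actives have a fitted effect of over 40% in size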
Summary of the method: as §4

[16] = qHTS of pediatric cancer cell lines to identify multiple opportunities for drug repurposing: Primary screen for NB-EBc1 cells (AID 1347095);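 further: plate controls were DMSO neutral control for no effect and bortezomib for full effect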
Summary of the method: as §2

[17] = qHTS of pediatric cancer cell lines to identify multiple opportunities for drug repurposing: Primary screen for RD cells (AID 1347104);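 further: plate controls were DMSO for no effect and bortezomib for full effect; nearly all actives have a fitted effect of over 55% in size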
Summary of the method: as §2

CC[N+](CC)(CCNC(=O)C(=O)NCC[N+](CC)(CC)Cc1ccccc1Cl)Cc1ccccc1Cl
inactive: Potency [1] | Potency [2] | Potency [3] | Potency [4] | Potency [5] | Potency [6] | Potency [7] | Potency [8] | Potency [9] | Potency [10] | Potency [11] | Potency [12] | Potency [13] | Potency [14] | Potency [15]

C[C@H](CCC(=O)O)[C@H]1CC[C@H]2[C@@H]3C(=O)C[C@@H]4CC(=O)CC[C@]4(C)[C@H]3CC(=O)[C@]12C
inactive: Potency [1] | Potency [2] | Potency [3] | Potency [4] | Potency [5] | Potency [6] | Potency [7] | Potency [16] | Potency [8] | Potency [9] | Potency [10] | Potency [12] | Potency [13] | Potency [14] | Potency [15]

CC1(C)O[C@@H]2C[C@H]3[C@@H]4CCC5=CC(=O)CC[C@]5(C)[C@@]4(F)[C@@H](O)C[C@]3(C)[C@]2(C(=O)CCl)O1
inactive: Potency [1] | Potency [2] | Potency [3] | Potency [4] | Potency [5] | Potency [6] | Potency [7] | Potency [16] | Potency [8] | Potency [9] | Potency [10] | Potency [11] | Potency [12] | Potency [14] | Potency [17]

C/C=C/c1ccc(OC)cc1
inactive: Potency [1] | Potency [2] | Potency [3] | Potency [4] | Potency [5] | Potency [6] | Potency [7] | Potency [16] | Potency [8] | Potency [9] | Potency [10] | Potency [11] | Potency [13] | Potency [14] | Potency [15] | Potency [17]

COc1cc2c(cc1OC)C(=O)C(CC1CCN(Cc3ccccc3)CC1)C2 (stereo not given)
inactive: Potency [1] | Potency [2] | Potency [3] | Potency [4] | Potency [5] | Potency [6] | Potency [7] | Potency [16] | Potency [8] | Potency [9] | Potency [13] | Potency [14] | Potency [17]

CCCN1CCCC[C@H]1C(=O)Nc1c(C)cccc1C
inactive: Potency [1] | Potency [2] | Potency [3] | Potency [4] | Potency [5] | Potency [6] | Potency [7] | Potency [16] | Potency [8] | Potency [9] | Potency [10] | Potency [11] | Potency [13] | Potency [14] | Potency [15] | Potency [17]

CN(C)CCOc1ccccc1Cc1ccccc1
inactive: Potency [1] | Potency [2] | Potency [3] | Potency [4] | Potency [5] | Potency [6] | Potency [7] | Potency [16] | Potency [8] | Potency [9] | Potency [11] | Potency [12] | Potency [13] | Potency [14] | Potency [17]

CNC(=O)CN(CCN(CCN(CC(=O)[O-])CC(=O)NC)CC(=O)[O-])CC(=O)[O-].O.[Gd+3]
inactive: Potency [1] | Potency [2] | Potency [3] | Potency [4] | Potency [5] | Potency [6] | Potency [7] | Potency [16] | Potency [8] | Potency [9] | Potency [10] | Potency [13] | Potency [14] | Potency [15] | Potency [17]

NC[C@H]1O[C@H](O[C@H]2[C@H](O[C@@H]3O[C@H](CO)[C@@H](O)[C@H]3O)C(O)[C@H](N)C[C@@H]2N)[C@H](N)[C@@H](O)[C@@H]1O (stereo not given in full)
inactive: activity change, negative = inhibition [1] -23.8% [at 9.2 µM] | activity change, negative = cytotoxic [2] 6.72% [at 9.17 µM] | activity change, negative = cytotoxic [3] 6.37% [at 9.22 µM] | activity change, negative = cytotoxic [4] 15.5% [at 9.22 µM] | activity change, negative = cytotoxic [5] -0.207% [at 9.22 µM] | activity change, negative = cytotoxic [6] -3.87% [at 9.22 µM] | activity change, negative = cytotoxic [7] 10.7% [at 11.5 µM] | activity change, negative = cytotoxic [8] 11.5% [at 9.22 µM] | activity change, negative = cytotoxic [9] -4.84% [at 9.22 µM] | activity change, negative = cytotoxic [10] 19.9% [at 11.4 µM] | activity change, negative = cytotoxic [11] 0% [at 9.22 µM] | activity change, negative = cytotoxic [12] 25.3% [at 9.22 µM] | activity change, negative = cytotoxic [13] 7.42% [at 11.5 µM] | activity change, negative = cytotoxic [14] 31.2% [at 9.22 µM] | activity change, negative = cytotoxic [15] 7.33% [at 11.5 µM] | activity change, negative = cytotoxic [17] 14% [at 9.22 µM]

CC(O)C(=O)O (stereo not given)
inactive: Potency [1] | Potency [2] | Potency [3] | Potency [4] | Potency [5] | Potency [6] | Potency [7] | Potency [16] | Potency [8] | Potency [9] | Potency [10] | Potency [12] | Potency [13] | Potency [14] | Potency [15] | Potency [17]

N[C@H](Cc1c[nH]c2ccccc12)C(=O)O
inactive: Potency [1] | Potency [2] | Potency [3] | Potency [4] | Potency [5] | Potency [6] | Potency [7] | Potency [16] | Potency [8] | Potency [10] | Potency [11] | Potency [12] | Potency [13] | Potency [14] | Potency [17]

CCOc1ccc(NC(=O)CC(C)O)cc1 (stereo not given)
inactive: Potency [1] | Potency [2] | Potency [3] | Potency [4] | Potency [5] | Potency [6] | Potency [7] | Potency [16] | Potency [8] | Potency [10] | Potency [13] | Potency [14] | Potency [15] | Potency [17]

CCCCOc1ccc(OCCCN2CCOCC2)cc1
inactive: Potency [1] | Potency [2] | Potency [3] | Potency [4] | Potency [5] | Potency [6] | Potency [7] | Potency [16] | Potency [8] | Potency [9] | Potency [10] | Potency [11] | Potency [14]

Cc1c(F)c(N2CCNC(C)C2)cc2c1c(=O)c(C(=O)O)cn2C1CC1 (stereo not given)
inactive: Potency [1] | Potency [2] | Potency [3] | Potency [4] | Potency [5] | Potency [6] | Potency [7] | Potency [16] | Potency [8] | Potency [9] | Potency [10] | Potency [11] | Potency [12] | Potency [13] | Potency [14] | Potency [17]
